Records with an inconclusive call do not appear. Active and inactive are the calls of the source. Calls come from the whole dose curve; as a rule, active = well fitted curve in the direction sought with a large enough effect; inconclusive = small, poorly fitted or top-dose-only effect, or another doubt; inactive = no such curve, though single readings can be large; an effect the other way counts as inactive or inconclusive. Peptide text beside a SMILES is read from it. * marks the point of attachment. Octanoyl = CCCCCCCC(=O)*
Experiments:
[1] = OV-KATE Cancer Cell Toxicity qHTS against the NCATS CANVASS Library (AID 1347345); note: potency is the fitted concentration of half-maximal effect
Outline: (§1)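 Toxicity is measured over 72 h of compound exposure at 37 degrees C under 5% CO2. Each well holds 1000 cells, pre-incubated for 4 hours before dosing across an 11-point range. CellTiter-Glo luminescence gives viability.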

[2] = HPAF-II Cancer Cell Toxicity qHTS against the NCATS CANVASS Library (AID 1347346); note: nearly all actives have a fitted effect of over 55% in size; note: potency is the fitted concentration of half-maximal effect
Outline: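 HPAF-II cells at 1000 cells/well were treated with an 11-point concentration series for 72 hours at 37 degrees C. Viability read by CellTiter-Glo luminescence.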

[3] = OV-SAHO Cancer Cell Toxicity qHTS against the NCATS CANVASS Library (AID 1347348); note: nearly all actives have a fitted effect of over 55% in size; note: potency is the fitted concentration of half-maximal effect
Outline: as §1

[4] = COV-362 Cancer Cell Toxicity qHTS against the NCATS CANVASS Library (AID 1347352); note: potency is the fitted concentration of half-maximal effect
Outline: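 Cells at 1000/well were given compound 4 h after plating in an 11-point series. Viability was read by CellTiter-Glo luminescence after 72 h at 37 degrees C.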

[5] = HPAF-II 24hr Apoptosis Induction qHTS against the NCATS CANVASS Library (AID 1347356)
Outline: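 HPAF-II cells (500/well) exposed to compounds in 11-point series for 24 h at 37 degrees C; caspase-3/7 activity read by Caspase-Glo luminescence after 15 min at room temperature. Doxorubicin titration as control.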

[6] = HEK293 18hr Apoptosis Induction qHTS against the NCATS CANVASS Library (AID 1347357); note: potency is the fitted concentration of half-maximal effect
Outline: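 Caspase-Glo 3/7 luminescence (15 min, room temperature) measured apoptosis after an 18-hour, 37 degrees C exposure of HEK293 cells (500 cells/well) to compounds in 11 points.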

[7] = HPAF-II 12hr Apoptosis Induction qHTS against the NCATS CANVASS Library (AID 1347358); note: potency is the fitted concentration of half-maximal effect
Outline: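 HPAF-II cells, 500/well in DMEM + 10% FBS, exposed 12 hours at 37 degrees C to compound (11-point). Caspase-Glo 3/7 added for 15 min at room temperature; luminescence reflects caspase-3/7 activity.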

[8] = HEK293 24hr Apoptosis Induction qHTS against the NCATS CANVASS Library (AID 1347359); note: potency is the fitted concentration of half-maximal effect
Outline: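 Caspase-3/7 activation measured as luminescence from the DEVD-based Caspase-Glo reagent, 15 min at room temperature, following 24-hour compound treatment of HEK293 cells.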

[9] = HPAF-II 18hr Apoptosis Induction qHTS against the NCATS CANVASS Library (AID 1347360); note: potency is the fitted concentration of half-maximal effect
Outline: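 Caspase-3/7 activation was measured with luminescent Caspase-Glo 3/7 reagent (15 min, RT) in HPAF-II cancer cells (500 cells/well). Before detection, cells had been treated for 18 h at 37 C with compounds (11 points).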

[10] = molecular target: Luciferin 4-monooxygenase (Photinus pyralis) (UniProt P08659); assay: Firefly luciferase counterscreen qHTS: Assay Interference Panel against the NCATS CANVASS Library (AID 1347363); note: potency is the fitted concentration of half-maximal effect
Outline: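 Luminescence inhibition readout: compounds (11-point qHTS) sat 15 min at room temperature with substrate mix (0.013 mM luciferin and ATP), then firefly luciferase was added and signal read 5 min later.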

[11] = MCF7 Cancer Cell Toxicity qHTS against the NCATS CANVASS Library (AID 1347369); note: potency is the fitted concentration of half-maximal effect
Outline: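 Cytotoxicity was measured as CellTiterGlo luminescence (ATP) after 72 h at 37 °C. The cells were MCF7 at 500 per well, with an 11-point compound concentration series.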

[12] = qHTS for ATAD5 Antagonist screened against the NCATS CANVASS Library (AID 1347370); note: nearly all actives have a fitted effect of over 65% in size; note: potency is the fitted concentration of half-maximal effect
Outline: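 HEK293T cells with stably integrated ATAD5-luciferase reporter, 2000/well, 5 h attachment; compounds plus 10 µM 5-fluorouridine, 16 h at 37 °C. Luciferase luminescence read, with CellTiter-Fluor viability read first.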

[13] = J3T Cancer Cell Toxicity qHTS against the NCATS CANVASS Library (AID 1347371); note: potency is the fitted concentration of half-maximal effect
Outline: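 J3T dog glioma cells, 500 per well, treated 72 h at 37C with compounds (11-point qHTS); viability from ATP content by CellTiterGlo luminescence; bortezomib titration as control.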

[14] = molecular target: Nuclear receptor subfamily 1 group I member 3 (Homo sapiens) (UniProt Q14994); assay: qHTS for Constitutive Androstane Receptor (CAR) Agonist screened against the NCATS CANVASS Library (AID 1347373);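 note: every well also contained 1.5 µM PK11195 alongside the test compound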
Outline: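 HepG2 cells stably carrying hCAR and a CYP2B6-2.2kb luciferase reporter, treated 24hr at 37C with compounds plus 1.5uM PK11195; activation by ONE-Glo luminescence, viability by CellTiter-Fluor.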

[15] = 10-beta competent E. coli microbial cell viability qHTS against the NCATS CANVASS Library (AID 1347376); note: series mostly up to about 46 µM
Outline: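 10-beta competent E. coli (0.2 OD) were exposed overnight at 37C to compounds in an 11-point series. Viability was read as ATP-dependent BacTiter-Glo luminescence after 20 min at room temperature.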

[16] = qHTS for Inflammasome Signaling Inhibitors: IL-1-beta AlphaLISA screen against the NCATS CANVASS Library (AID 1347379);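 note: human THP-1 cells primed with LPS then triggered with ATP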;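 for Potency: secreted IL-1B measured as AlphaLISA emission at 615 nm; potency is the fitted concentration of half-maximal effect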
Outline: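 THP-1 cells pretreated 1 hr with compound (up to 57.5 uM final), then stimulated with LPS (250 ng/mL final) and ATP (1.25 mM final). Secreted IL-1B measured by AlphaLISA after 16 hr; glyburide as positive control.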

[17] = Inflammasome Signaling qHTS Counterscreen: IL-1-beta AlphaLISA counterscreen against the NCATS CANVASS Library (AID 1347381);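 note: cell-free check with purified IL-1β in medium and no THP-1 cells; series mostly up to about 57 µM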
Outline: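 Cell-free interference check: compounds added to medium spiked with 4 pg purified IL-1β. Anti-IL-1β acceptor beads (6 ug/mL) with 0.6 nM biotinylated antibody added for 1 h at RT, then streptavidin donor beads (24 ug/mL) for 30 min in the dark. AlphaLISA read at 680/615 nm.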

[18] = Cytotoxicity qHTS for assessment of Hepg2 cells membrane integrity screened against the NCATS CANVASS Library (AID 1347387)
Outline: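 HepG2 cells (2000/well) attached overnight, then exposed 5 hr at 37C to compounds in an 11-point series (0.59 nM - 46 uM final). LDH release from damaged membranes read fluorometrically (CytoTox-ONE; 560/590 nm) after 10 min at room temperature.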

[19] = Viability qHTS for inhibitors of the SERCaMP assay screened against the NCATS CANVASS Library (AID 1347400); note: nearly all actives have a fitted effect of over 70% in size; note: potency is the fitted concentration of half-maximal effect
Outline: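 SH-SY5Y-GLuc SERCaMP MJH297-derived cells, 1000/well, plated 4 h, then exposed to compounds in an 11-point qHTS series for 48 h at 37C. Viability read as CellTiter-Glo luminescence.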

[20] = KB-3-1 Cancer Cell Toxicity qHTS against the NCATS CANVASS Library (AID 1347366); note: nearly all actives have a fitted effect of over 75% in size; note: potency is the fitted concentration of half-maximal effect
Outline: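 CellTiter-Glo luminescence measured viability after 72 h at 37C. KB-3-1 cells were seeded at 500 per well in DMEM/10% FBS.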

Measured: Potency

Chain of Luciferin 4-monooxygenase (Photinus pyralis) (P08659 whole entry, looked up): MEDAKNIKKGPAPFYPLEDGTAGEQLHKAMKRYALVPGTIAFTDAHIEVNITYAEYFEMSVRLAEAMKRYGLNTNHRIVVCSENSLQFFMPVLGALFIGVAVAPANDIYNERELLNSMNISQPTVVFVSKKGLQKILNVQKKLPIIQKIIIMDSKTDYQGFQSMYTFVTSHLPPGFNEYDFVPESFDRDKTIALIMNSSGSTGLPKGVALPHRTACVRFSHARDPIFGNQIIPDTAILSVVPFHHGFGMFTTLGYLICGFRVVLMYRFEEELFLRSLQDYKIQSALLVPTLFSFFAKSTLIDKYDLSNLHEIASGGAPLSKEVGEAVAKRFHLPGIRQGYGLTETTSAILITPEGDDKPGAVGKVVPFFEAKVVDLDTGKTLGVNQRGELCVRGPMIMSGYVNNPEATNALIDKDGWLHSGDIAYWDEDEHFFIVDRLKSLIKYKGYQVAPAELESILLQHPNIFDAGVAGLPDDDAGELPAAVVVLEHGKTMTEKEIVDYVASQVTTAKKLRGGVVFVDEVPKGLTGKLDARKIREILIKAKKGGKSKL
Chain of Nuclear receptor subfamily 1 group I member 3 (Homo sapiens) (Q14994 whole entry, looked up): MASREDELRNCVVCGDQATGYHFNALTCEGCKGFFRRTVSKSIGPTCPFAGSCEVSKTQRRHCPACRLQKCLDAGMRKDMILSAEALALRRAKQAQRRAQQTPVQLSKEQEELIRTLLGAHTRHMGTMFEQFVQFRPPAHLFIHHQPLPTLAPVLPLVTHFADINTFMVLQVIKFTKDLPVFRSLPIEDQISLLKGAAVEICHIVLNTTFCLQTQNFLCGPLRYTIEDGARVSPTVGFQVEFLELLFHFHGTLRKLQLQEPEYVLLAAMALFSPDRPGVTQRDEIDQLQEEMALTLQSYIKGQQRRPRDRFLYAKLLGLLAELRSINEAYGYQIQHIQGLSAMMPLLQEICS

COc1ccc(CCCc2cc(O)c(OC)c(O)c2)c(O)c1O
active: [12] 11700 nM
not listed: [20]
inactive: all other assays above

C[C@@H]1C[C@H]2C[C@]3(CCCCN3C)[C@@H]3C[C@H]2[C@H](C1)N(C)C3
not listed: [19]
inactive: all other assays above

C/C1=C\CC(=O)/C=C/C=C\c2csc(n2)[C@@H](C)NC(=O)C[C@@](S)([C@@H](C)C(=O)O)CC1
not listed: [10]
inactive: all other assays above

COc1c(O)cc2oc(-c3ccccc3)cc(=O)c2c1O
active: [10] 544 nM
not listed: [14] | [20]
inactive: all other assays above

CC(C)(Br)[C@@H](Cl)C[C@H](Br)[C@](C)(Cl)/C=C/Br
active: [1] 23600 nM | [2] 26600 nM
not listed: [3] | [4] | [16] | [19]
inactive: all other assays above

CN1C(=O)[C@]23SS[C@@]1(C)C(=O)N2[C@H]1Nc2ccccc2[C@]1(c1c[nH]c2ccccc12)[C@@H]3O
inactive: [10] | [14] | [15] | [17] | [18]
active: [1] 1060 nM | [2] 841 nM | [3] 838 nM | [4] 941 nM | [6] 8330 nM | [7] 590 nM | [8] 5260 nM | [9] 469 nM | [20] 2960 nM | [11] 3700 nM | [12] 4670 nM | [13] 1660 nM | [16] 1530 nM | [19] 2400 nM

CS/C=C/C(N)=O
inactive: all assays above

CCCCCCCC(=O)N[C@@H](CC(C)C)C(=O)N[C@H](C=O)CCC(=O)O (Octanoyl-Leu-Glu-aldehyde)
inactive: all assays above

CCCCCC[C@H](CCCCC[C@@H](O)C(N)=O)OC(=O)[C@@H]1CC=CN1C(=O)c1ccccc1O
not listed: [3]
inactive: all other assays above

CCCCCCC[C@@H](C/C=C/CCC(=O)NCCc1c[nH]c2ccccc12)OC
not listed: [12] | [15]
inactive: all other assays above

CC(=O)O[C@H]1CC[C@@]2(C)C(CC[C@]3(C)C2CC=C2C4CC(C)(C)CC[C@]4(C)CC[C@]23C)C1(C)C (some centres undefined)
inactive: all assays above

C=C1/C=C\C(CCC)=C\c2csc(n2)C(C)NC(=O)C[C@@]2(CC(=O)O)CCC(=C)[C@H](C1)S2 (some centres undefined)
inactive: all assays above

COc1ccc2cc(NC(=O)C3=NO[C@H]4[C@H](O)C=C[C@@H](Cl)[C@@]4(O)C3)c(=O)oc2c1OC
not listed: [12]
inactive: all other assays above

CC(=O)[C@@H]1[C@@H](O)C[C@H]2[C@]3(C)CC[C@H]4C(C)(C)CCC[C@]4(CO)[C@H]3C[C@H]3OC(=O)[C@@H]1[C@@]32C
inactive: all assays above

C/C1=C/[C@@H](C)[C@H](O)C/C=C/CC/C=C/C(=O)O[C@@H]1[C@H](C)C(=O)/C=C/CC1CC(=O)NC(=O)C1
active: [1] 18800 nM | [2] 13300 nM | [3] 8380 nM | [20] 13200 nM | [12] 16600 nM | [13] 16600 nM | [16] 13700 nM | [19] 38100 nM
not listed: [4]
inactive: all other assays above

COc1ccc([C@@H]2c3cc(OC)c(OC)cc3C(=O)C(C)C2C)cc1OC (some centres undefined)
active: [12] 20900 nM
not listed: [19]
inactive: all other assays above

C[C@@H]1O[C@@H](O[C@@H]2[C@@H](O)[C@H](O[C@@H]3[C@@H](O)[C@@H](O)C(O[C@H]4[C@H](OC(=O)[C@]56CCC(C)(C)C[C@H]5C5=CCC7[C@@]8(C)C[C@H](O)[C@H](O[C@@H]9C[C@H](CO)[C@@H](O)[C@H](O)[C@H]9O)[C@@](C)(CO)C8[C@H](O)C[C@@]7(C)[C@]5(C)CC6)OC[C@H](O)[C@@H]4O)O[C@H]3C)OC[C@H]2O)[C@H](O)[C@H](O)[C@H]1O (some centres undefined)
inactive: all assays above

Oc1ccc([C@H]2Oc3ccc(/C=C/c4cc(O)cc(O)c4)cc3C2c2cc(O)cc(O)c2)cc1 (some centres undefined)
not listed: [16]
inactive: all other assays above

C=CC(C)(C)C(=O)[C@@H](C)[C@@H]1CC[C@](C)(C=C)O1
inactive: all assays above

O=C1C[C@@H](c2ccc(O)c(-c3c(O)cc(O)c4c3O[C@H](c3ccc(O)cc3)CC4=O)c2)Oc2cc(O)cc(O)c21
inactive: all assays above

O=c1cc(-c2ccc(O)c(O[C@@H]3O[C@H](CO)[C@@H](O)[C@H](O)[C@H]3O)c2)oc2cc(O[C@@H]3O[C@H](CO)[C@@H](O)[C@H](O)[C@H]3O)cc(O)c12
inactive: all assays above

CC1=CC2=C[C@H](C)C[C@@]23OC(=C(C)C3=O)CC(C)(C)/C=C/C1=O
inactive: [5] | [7] | [9] | [10] | [14] | [15] | [17]
active: [1] 838 nM | [2] 668 nM | [3] 2110 nM | [20] 2640 nM | [11] 1650 nM | [12] 933 nM | [13] 935 nM | [16] 1090 nM | [19] 1520 nM

Reference: PubChem BioAssay (NCATS)
